{
  "source": "PubChem BioAssay (NCI)",
  "note": "The panel holds about 83,000 compounds, 20% with a hit somewhere; the sample as a whole holds those more often.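 Single-concentration screen, 48 h exposure, 96-well plates. Endpoint: percent growth. Below 10 = active.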 The source made the active and inactive calls.",
  "data": [
    {"test_system": "MDA-MB-468 breast", "assay": "NCI-60 one-dose screen, 48 h (100 = growth as untreated, 0 = no growth, -100 = all killed)", "conditions": "10 µM unless noted", "values": [
      {"smiles": "CCOC(=O)c1ccc2c(c1)[n+](=O)c(C(C)=O)c(C(F)(F)F)n2[O-]", "growth": "-37% (active)"},
      {"smiles": "Cn1cc(-c2csc(-c3c[nH]c4ccc(Br)cc34)n2)c2ccnc(Cl)c21", "growth": "14% (inactive)"},
      {"smiles": "COc1cccc(/C=C2\\SC(N3CCN(c4ccccn4)CC3)=NC2=O)c1", "growth": "101% (inactive)"}
    ]}
  ]
}
